Values joined by “and” are separate entries in the source; they are usually repeats but may differ in a detail not shown here. Identical values can stand only once. The source holds several records for some structures; these can differ, active in one and inactive in another. Active and inactive are the calls of the source. Rule for the calls: active = hit-call score of the fitted dose curve at least 0.9, where 1 is the maximum; inactive = score below 0.9.

Read-out in assay [1]: Interleukin-8 (IL8), CXCL8 (gene 3576)
The assay can be described thus: BSK_3C_IL8: BioMAP Diversity Plus: 3C Assay for Interleukin-8 (IL8) Biomarker Activity (AID 2283020). The conditions noted are these: primary human endothelial cells (HUVEC); actives raise or lower the signal. The procedure, abridged:
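Primary human umbilical vein endothelial cells (3C system) were exposed to test chemical for 24 h, then IL-8 was quantified by ELISA. Responses were fitted bidirectionally against DMSO vehicle as baseline.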

Read-out in assay [2]: Thrombomodulin, THBD (gene 7056)
The assay can be described thus: BSK_3C_Thrombomodulin: BioMAP Diversity Plus: 3C Assay for Thrombomodulin Biomarker Activity (AID 2283029). The conditions noted are these: primary human endothelial cells (HUVEC); actives raise or lower the signal. The procedure, abridged: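 Primary human umbilical vein endothelial cells (3C system) were exposed to chemical for 24 h, then thrombomodulin levels were measured by ELISA. Activity was fitted bidirectionally against the DMSO negative control as baseline.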

Read-out in assay [3]: Urokinase-type plasminogen activator receptor (uPAR), PLAUR (gene 5329)
The assay can be described thus: BSK_4H_uPAR: BioMAP Diversity Plus: 4H Assay for Urokinase-type plasminogen activator receptor (uPAR) Biomarker Activity (AID 2283030). The conditions noted are these: primary human endothelial cells (HUVEC); actives raise or lower the signal. The procedure, abridged:
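HUVEC, 24 h post-dose; uPAR by ELISA; bidirectional fit vs DMSO baseline.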

Read-out in assay [4]: Vascular endothelial growth factor receptor 2 (Homo sapiens) (UniProt P35968)
Description: BSK_4H_VEGFRII: BioMAP Diversity Plus: 4H Assay for Vascular endothelial growth factor receptor 2 (VEGFR2) Biomarker Activity (AID 2283031). Particulars: primary human endothelial cells (HUVEC); actives raise or lower the signal. The procedure, abridged: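 HUVEC (human primary), 4H system; 24 h post-dose; VEGFRII by ELISA; bidirectional curve fit vs DMSO baseline; gain or loss of signal scored.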

Read-out in assay [5]: Monokine induced gamma interferon (MIG), CXCL9 (gene 4283)
The assay can be described thus: BSK_CASM3C_MIG: BioMAP Diversity Plus: CASM3C Assay for Monokine induced gamma interferon (MIG) Biomarker Activity (AID 2283048).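 Note: MIG protein level measured by ELISA.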 The conditions noted are these: primary human coronary artery smooth muscle cells; actives raise or lower the signal.

Read-out in assay [6]: serum amyloid A (SAA), SAA1 (gene 6288)
The assay can be described thus: BSK_CASM3C_SAA: BioMAP Diversity Plus: CASM3C Assay for serum amyloid A (SAA) Biomarker Activity (AID 2283049).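 Note: SAA protein level quantified by ELISA.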 The conditions noted are these: primary human coronary artery smooth muscle cells; actives raise or lower the signal.

Read-out in assay [7]: Thrombomodulin, THBD (gene 7056)
Description: BSK_CASM3C_Thrombomodulin: BioMAP Diversity Plus: CASM3C Assay for Thrombomodulin Biomarker Activity (AID 2283051).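 Note: thrombomodulin protein level measured by ELISA 24 h after dosing.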 The conditions noted are these: primary human coronary artery smooth muscle cells; actives raise or lower the signal.

Read-out in assay [8]: Vascular cell adhesion molecule 1 (VCAM1), VCAM1 (gene 7412)
Description: BSK_CASM3C_VCAM1: BioMAP Diversity Plus: CASM3C Assay for Vascular cell adhesion molecule 1 (VCAM1) Biomarker Activity (AID 2283055).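 Note: VCAM-1 protein level quantified by ELISA on the cells.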 Particulars: primary human coronary artery smooth muscle cells; actives raise or lower the signal.

Read-out in assay [9]: Interleukin-8 (IL8), CXCL8 (gene 3576)
Description: BSK_LPS_IL8: BioMAP Diversity Plus: LPS Assay for Interleukin-8 (IL8) Biomarker Activity (AID 2283078). The conditions noted are these: primary human HUVEC with PBMC; actives raise or lower the signal. The essentials: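 HUVEC + PBMC co-culture, LPS-activated; test chemicals dosed, IL-8 read by ELISA at 24 h. Bidirectional curve fit vs DMSO baseline (gain or loss of signal).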

Read-out in a further assay: CD40, CD40 (gene 958)
Description: BSK_SAg_CD40: BioMAP Diversity Plus: SAg Assay for CD40 Biomarker Activity (AID 2283088). Particulars: primary human HUVEC with PBMC; actives raise or lower the signal. The essentials: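 HUVEC/PBMC co-culture, 24 h post-dose; CD40 by ELISA, fluorescence intensity; bidirectional fit vs DMSO negative control.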

Read-out in assay [10]: Collagen I, COL1A1 (gene 1277)
The assay can be described thus: BSK_hDFCGF_CollagenI: BioMAP Diversity Plus: hDFCGF Assay for Collagen I Biomarker Activity (AID 2284250). The conditions noted are these: primary human foreskin fibroblasts. The essentials: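 Primary human foreskin fibroblasts (hDFCGF system) exposed to chemical for 24 h; Collagen I measured by ELISA. Activity fitted in the positive direction relative to DMSO baseline, with SRB total-protein staining in parallel cultures for overt cytotoxicity.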

A short description of assay [11]: ATG_FoxO_CIS: Attagene CIS-FACTORIAL HepG2 Assay for human Forkhead box O (FoxO) (AID 2282943). Particulars: HepG2 Attagene cis-reporter, FoxO element, mRNA; actives raise or lower the signal. The essentials:
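Values reflect reporter mRNA induction or loss in HepG2 cells 24 h post-dosing, fitted bidirectionally with DMSO as negative control and baseline. Detection used RT-PCR and fluorescence capillary electrophoresis.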

Assay [12] is described as follows: ATG_GRE_CIS: Attagene CIS-FACTORIAL HepG2 Assay for human Glucocorticoid Response Elements (GRE) (AID 2282947). Particulars: HepG2 GRE cis-reporter, Attagene multiplex mRNA; actives raise or lower the signal. The procedure, abridged:
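HepG2 cells transiently transfected with multiple cis-promoter reporter units measure endogenous TF activity; 24 h compound exposure. Reporter mRNA quantified by RT-PCR, FAM labelling, HpaI digestion and capillary electrophoresis; bidirectional fit vs DMSO baseline.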

Assay [13] deals with Hepatocyte nuclear factor 6 (Homo sapiens) (UniProt Q9UBC0). Description: ATG_HNF6_CIS: Attagene CIS-FACTORIAL HepG2 Assay for human Hepatocyte Nuclear Factor 6 (HNF6) (AID 2282952). The conditions noted are these: HepG2 Attagene cis-factorial HNF6 reporter transcription; actives raise or lower the signal. The essentials:
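Transiently transfected HepG2 cells expressing cis-regulated reporter transcription units were exposed to chemical for 24 h in a 24-well format. Reporter transcript abundance was determined by fluorescence capillary electrophoresis.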

Assay [14] has as its target Heat shock factor protein 1 (Homo sapiens) (UniProt Q00613). Description: ATG_HSE_CIS: Attagene CIS-FACTORIAL HepG2 Assay for human Heat Shock Transcription Factor 1 (HSE) (AID 2282953). The conditions noted are these: HepG2 HSE cis-reporter, Attagene RNA transcription; actives raise or lower the signal. The procedure, abridged: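 Endogenous transcription factor activity captured via cis-promoter reporter units transfected into HepG2; treatment lasted 24 h. Fluorescence intensity of reporter fragments analysed with bidirectional curve fitting, DMSO baseline.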

Assay [15] addresses Nuclear respiratory factor 1 (Homo sapiens) (UniProt Q16656). Description: ATG_NRF1_CIS: Attagene CIS-FACTORIAL HepG2 Assay for human Nuclear Respiratory Factor 1 (NRF1) Orphan Gene (AID 2282987). The conditions noted are these: HepG2 NRF1 cis-element reporter, Attagene multiplex; actives raise or lower the signal. The essentials:
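Transcriptional reporter readout, one component of a 52-endpoint multiplexed HepG2 panel. Exposure 24 h; mRNA detected via RT-PCR and fluorescent capillary electrophoresis; fitting in both directions against DMSO.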

Assay [16] can be described thus: ATG_NRF2_ARE_CIS: Attagene CIS-FACTORIAL HepG2 Assay for human Nuclear Factor Erythroid 2 Related Factor 2 (NFR2) response to Antioxidant Response Elements (ARE) (AID 2282992).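 For AC50: reporter mRNA level measured by RT-PCR and capillary electrophoresis fluorescence.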 The conditions noted are these: HepG2 Attagene ARE/NRF2 reporter, transcription factor activity; actives raise or lower the signal. The procedure, abridged: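 HepG2 cells transiently transfected with multiplexed cis-element reporter constructs, 24 h after chemical dosing; reporter mRNA quantified by RT-PCR, fluorescent primer extension, HpaI digestion and capillary electrophoresis. Bidirectional fit relative to DMSO.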

Assay [17] deals with Cellular tumor antigen p53 (Homo sapiens) (UniProt P04637). The assay can be described thus: ATG_p53_CIS: Attagene CIS-FACTORIAL HepG2 Assay for human p53 Transcription Factor (AID 2282994). The conditions noted are these: HepG2 p53 cis-element reporter, Attagene mRNA; actives raise or lower the signal. The essentials: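 HepG2 cells transiently transfected with cis-regulated multiple reporter transcription units, dosed 24 h. Reporter mRNA measured by RT-PCR, 6-FAM primer extension, HpaI digestion and capillary electrophoresis; bidirectional fit relative to DMSO.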
Sequence of Cellular tumor antigen p53 (Homo sapiens) (P04637 whole entry, looked up): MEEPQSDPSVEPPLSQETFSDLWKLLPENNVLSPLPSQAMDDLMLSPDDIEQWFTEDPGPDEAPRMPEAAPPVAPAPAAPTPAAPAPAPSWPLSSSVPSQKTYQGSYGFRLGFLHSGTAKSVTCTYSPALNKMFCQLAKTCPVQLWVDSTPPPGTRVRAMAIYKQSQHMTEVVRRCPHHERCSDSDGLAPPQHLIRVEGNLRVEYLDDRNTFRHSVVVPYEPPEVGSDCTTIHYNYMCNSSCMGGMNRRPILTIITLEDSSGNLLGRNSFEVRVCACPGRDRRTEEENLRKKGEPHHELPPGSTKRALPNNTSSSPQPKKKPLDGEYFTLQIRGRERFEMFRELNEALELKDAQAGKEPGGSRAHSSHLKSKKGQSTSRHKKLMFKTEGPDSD

The target of assay [18] is Hypoxia-inducible factor 1-alpha (Homo sapiens) (UniProt Q16665). Description: ATG_HIF1a_CIS: Attagene CIS-FACTORIAL HepG2 Assay for human Hypoxia Inducible Factor 1 (HIF1A) (AID 2282951). Particulars: HepG2 Attagene cis-factorial HIF1a reporter transcription; actives raise or lower the signal. The procedure, abridged: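 In this multiplexed cell assay, HepG2 cells bearing transfected cis reporters are dosed for 24 h and reporter mRNA is read by RT-PCR plus capillary electrophoresis; signal increases and decreases are both scored against DMSO.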
Sequence of Hypoxia-inducible factor 1-alpha (Homo sapiens) (Q16665 whole entry, looked up): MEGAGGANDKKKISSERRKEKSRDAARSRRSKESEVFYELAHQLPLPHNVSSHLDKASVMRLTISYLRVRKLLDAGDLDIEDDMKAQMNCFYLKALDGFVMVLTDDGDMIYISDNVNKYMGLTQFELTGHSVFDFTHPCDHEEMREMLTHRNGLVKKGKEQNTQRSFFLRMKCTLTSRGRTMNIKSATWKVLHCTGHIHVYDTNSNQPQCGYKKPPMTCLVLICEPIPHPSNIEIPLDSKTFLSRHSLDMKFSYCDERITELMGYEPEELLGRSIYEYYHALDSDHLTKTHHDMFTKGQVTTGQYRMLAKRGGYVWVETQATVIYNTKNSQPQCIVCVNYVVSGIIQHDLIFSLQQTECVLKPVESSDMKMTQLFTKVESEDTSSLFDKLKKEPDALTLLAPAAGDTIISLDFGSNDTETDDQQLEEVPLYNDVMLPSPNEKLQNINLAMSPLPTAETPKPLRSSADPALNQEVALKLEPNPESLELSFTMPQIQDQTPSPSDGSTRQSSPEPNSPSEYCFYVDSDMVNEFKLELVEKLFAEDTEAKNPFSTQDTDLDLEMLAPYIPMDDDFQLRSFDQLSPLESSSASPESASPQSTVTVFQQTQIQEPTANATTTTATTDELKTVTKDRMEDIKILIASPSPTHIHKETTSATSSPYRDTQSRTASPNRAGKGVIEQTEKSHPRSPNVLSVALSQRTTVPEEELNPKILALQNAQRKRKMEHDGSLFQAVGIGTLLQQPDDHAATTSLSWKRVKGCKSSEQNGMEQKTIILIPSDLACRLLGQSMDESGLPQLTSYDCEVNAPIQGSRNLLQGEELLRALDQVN

Assay [19] addresses Hepatocyte nuclear factor 3-beta (Homo sapiens) (UniProt Q9Y261). The assay can be described thus: ATG_FoxA2_CIS: Attagene CIS-FACTORIAL HepG2 Assay for human Forkhead box A2 (FOXA2) (AID 2282942). Particulars: HepG2 cis-reporter transcription factor activity, 24 h; actives raise or lower the signal. The essentials: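 In transiently transfected human HepG2 cells, promoter-driven reporter mRNA levels after 24 h chemical exposure are determined via RT-PCR with capillary electrophoresis. DMSO serves as baseline for bidirectional fitting.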

Sequence of Nuclear respiratory factor 1 (Homo sapiens) (Q16656 whole entry, looked up): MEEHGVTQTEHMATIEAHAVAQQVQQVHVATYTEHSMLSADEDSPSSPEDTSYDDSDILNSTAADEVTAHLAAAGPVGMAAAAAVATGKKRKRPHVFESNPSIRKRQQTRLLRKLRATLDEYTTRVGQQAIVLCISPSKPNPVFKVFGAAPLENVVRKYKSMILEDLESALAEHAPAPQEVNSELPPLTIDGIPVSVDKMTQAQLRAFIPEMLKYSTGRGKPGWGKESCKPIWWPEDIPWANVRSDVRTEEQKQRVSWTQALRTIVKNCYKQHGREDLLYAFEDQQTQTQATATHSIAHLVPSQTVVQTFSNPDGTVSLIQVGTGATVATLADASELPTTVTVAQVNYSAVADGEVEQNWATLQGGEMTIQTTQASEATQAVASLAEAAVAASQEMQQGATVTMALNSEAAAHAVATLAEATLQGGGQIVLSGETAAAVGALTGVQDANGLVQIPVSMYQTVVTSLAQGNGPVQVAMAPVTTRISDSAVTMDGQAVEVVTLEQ
Sequence of Heat shock factor protein 1 (Homo sapiens) (Q00613 whole entry, looked up, the tested form may be a part): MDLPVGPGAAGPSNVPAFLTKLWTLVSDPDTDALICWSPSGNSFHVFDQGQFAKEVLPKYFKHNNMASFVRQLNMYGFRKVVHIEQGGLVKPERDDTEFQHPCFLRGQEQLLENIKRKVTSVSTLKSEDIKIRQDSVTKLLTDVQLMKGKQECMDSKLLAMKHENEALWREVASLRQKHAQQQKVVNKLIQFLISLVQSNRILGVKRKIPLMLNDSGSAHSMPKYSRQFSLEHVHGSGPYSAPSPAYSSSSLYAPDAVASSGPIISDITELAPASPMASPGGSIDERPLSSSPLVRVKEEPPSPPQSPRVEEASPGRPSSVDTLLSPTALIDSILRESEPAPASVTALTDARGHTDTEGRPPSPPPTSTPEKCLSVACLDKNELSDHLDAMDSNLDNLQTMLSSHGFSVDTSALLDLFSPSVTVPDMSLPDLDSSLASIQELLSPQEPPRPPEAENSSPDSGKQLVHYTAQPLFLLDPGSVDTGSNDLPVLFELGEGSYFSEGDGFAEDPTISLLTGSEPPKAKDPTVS
Sequence of Hepatocyte nuclear factor 6 (Homo sapiens) (Q9UBC0 whole entry, looked up): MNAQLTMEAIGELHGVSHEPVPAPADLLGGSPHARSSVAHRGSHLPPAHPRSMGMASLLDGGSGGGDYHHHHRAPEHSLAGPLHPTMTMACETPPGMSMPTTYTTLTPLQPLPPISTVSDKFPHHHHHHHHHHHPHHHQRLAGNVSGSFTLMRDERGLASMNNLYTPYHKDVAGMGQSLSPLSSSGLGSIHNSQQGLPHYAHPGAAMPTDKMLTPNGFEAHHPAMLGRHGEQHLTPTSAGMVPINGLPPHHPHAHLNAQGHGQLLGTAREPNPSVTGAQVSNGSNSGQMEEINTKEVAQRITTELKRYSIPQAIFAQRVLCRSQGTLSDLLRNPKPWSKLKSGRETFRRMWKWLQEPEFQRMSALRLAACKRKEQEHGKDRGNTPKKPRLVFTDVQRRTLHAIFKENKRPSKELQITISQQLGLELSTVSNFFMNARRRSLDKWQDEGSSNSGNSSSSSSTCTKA
Sequence of Hepatocyte nuclear factor 3-beta (Homo sapiens) (Q9Y261 whole entry, looked up): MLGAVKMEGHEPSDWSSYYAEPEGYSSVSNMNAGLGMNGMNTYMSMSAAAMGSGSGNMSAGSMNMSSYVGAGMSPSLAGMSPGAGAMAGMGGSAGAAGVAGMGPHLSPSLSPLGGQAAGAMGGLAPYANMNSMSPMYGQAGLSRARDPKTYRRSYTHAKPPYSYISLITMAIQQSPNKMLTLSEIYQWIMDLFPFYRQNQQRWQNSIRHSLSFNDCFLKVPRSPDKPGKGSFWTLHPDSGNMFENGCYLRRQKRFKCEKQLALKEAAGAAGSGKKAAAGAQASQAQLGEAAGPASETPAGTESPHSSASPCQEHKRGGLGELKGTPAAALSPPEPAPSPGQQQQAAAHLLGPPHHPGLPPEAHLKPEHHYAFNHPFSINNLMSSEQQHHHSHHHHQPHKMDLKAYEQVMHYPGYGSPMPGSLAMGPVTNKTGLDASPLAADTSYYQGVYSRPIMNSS

For the molecule `COc1cc(CNC(=O)CCCC/C=C/C(C)C)ccc1O`, the result in assay [1], in assay [2], in [3], in [4], in assay [5] and in assay [6] was inactive. For the same molecule, the outcome in assay [7] is “inactive”; in assay [8], “inactive”; in assay [9], “inactive”; in the assay with CD40, CD40 (gene 958), “inactive”; in assay [10], “inactive”. The AC50 (in general, the concentration at which the activity in the assay is half-maximal) is 15.1 µM (active) in assay [2] and 20 µM (active) with CD40, CD40 (gene 958).
As to `COc1ccccc1Oc1c(NS(=O)(=O)c2ccc(C(C)(C)C)cc2)nc(-c2ncccn2)nc1OCCO`, the result in assay [1], in assay [2], in [3], in assay [4], in assay [5] and in assay [6] was inactive. Moreover, the outcome was “inactive” in [7]; “inactive” in [8]; “inactive” in the assay with CD40, CD40 (gene 958); “inactive” in assay [10]. Further, the AC50 is 3.97 µM (active) in assay [6]; 7.25 µM (active) in assay [7]; 10 µM (active) in [8]; 20 µM (active) and 9.01 µM (active) in [9]; 20 µM (active) with CD40, CD40 (gene 958).
With `CNC(=C[N+](=O)[O-])NCCSCc1csc(CN(C)C)n1`, the result in assay [11], in assay [12], in assay [13], in assay [14], in assay [15] and in assay [16] was inactive. The call in [17] was inactive.
With `COc1ccc(C(=O)c2ccccc2O)c(O)c1`, the AC50 in assay [1] was 7.28 µM (active); in assay [3], 10.2 µM (active); in [5], 20 µM (active) and 16.1 µM (active); in assay [8] it was 13.4 µM (active) and 3.97 µM (active); with CD40, CD40 (gene 958), 29.9 µM (active). Besides, the result in [1], in [2], in assay [3], in [4], in assay [6] and in assay [7] was inactive. Also, the outcome in assay [9] was “inactive”; with CD40, CD40 (gene 958), “inactive”; in [10], “inactive”.
Turning to `CCCCCC[C@@H](O)C/C=C\CCCCCCCC(=O)O`, the AC50 in assay [11] was 156 µM (active); in assay [12] it was 186 µM (active); in assay [13] it was 160 µM (active); in assay [14], 187 µM (active); in assay [15] it was 139 µM (active); in assay [16], 100 µM (active). Further, the outcome in assay [18] and in [17] was inactive.
In the case of `O=S(=O)(O)c1cccc2ccccc12`, the outcome in assay [19], in [11], in [12], in assay [18], in assay [13] and in assay [14] was inactive. The outcome in assay [15], in [16] and in [17] was inactive.

The record behind these values is PubChem BioAssay (EPA / NIEHS).
